Source: the antibiotic and cytotoxicity screens of Wong et al. (2023)
The campaign covered roughly 39,000 compounds. About 3,300 (8.5%) were called active. This excerpt belongs to a sample that is enriched for actives.

tested on: HepG2; assay: cytotoxicity call (relative viability < 0.9); conditions: 10 µM

| SMILES | cytotoxicity call |
| --- | --- |
| C[C@H]1CN([C@@H](C)CO)C(=O)Cc2cc(NS(=O)(=O)c3cn(C)cn3)ccc2O[C@H]1CN(C)C | inactive |
| COc1ccc(NC(=O)Nc2cccc3c2O[C@H](CN(C)Cc2ccc(C(F)(F)F)cc2)[C@H](C)CN([C@@H](C)CO)C3=O)cc1 | inactive |
| COc1ccc(CN(C)C[C@@H]2OCCCC[C@H](C)Oc3ccc(NS(=O)(=O)c4ccc(OC)cc4)cc3C(=O)N([C@@H](C)CO)C[C@@H]2C)cc1 | active |
| O=C(NCCN1CCOCC1)c1ccc(Cl)c(S(=O)(=O)N2CCOCC2)c1 | inactive |
| CN1CCCC1CCOC(C)(c1ccccc1)c1ccc(Cl)cc1.O=C(O)C=CC(=O)O (centres undefined) | active |
| O=C1O[C@@H](c2ccccc2)[C@@H](c2ccccc2)N2[C@@H](c3ccc(O)cc3)[C@]3(C(=O)Nc4ccccc43)[C@@H](C(=O)Nc3nc4ccccc4s3)[C@H]12 | inactive |
| COc1ccc(NC(=O)Nc2ccc3c(c2)C(=O)N([C@@H](C)CO)C[C@H](C)[C@H](CN(C)C(=O)Nc2ccc4c(c2)OCO4)OCCCC[C@H](C)O3)cc1 | inactive |
| O=C(C1CC1)N1CCN(c2ncccn2)CC1 | inactive |
| N[C@@H](C(=O)O)[C@@H](O)[C@H](O)[C@H](O)CO | inactive |
| CCS(=O)(=O)N1C[C@]2(CN(Cc3cccc(c3)Cl)[C@H](CO)c3c2c2ccc(cc2n3C)OC)C1 | inactive |
| CC(OC1OCCN(C(C)c2nc(=O)[nH][nH]2)C1c1ccc(F)cc1)c1cc(C(F)(F)F)cc(C(F)(F)F)c1 (centres undefined) | active |
| CN(C)Cc1cn(CC[C@@H]2CC[C@@H](NC(=O)Cc3cccnc3)[C@H](CO)O2)nn1 | inactive |
| COC(=O)C[C@@H]1C[C@@H](C)[C@@H]2C(=O)c3c(O)c4c(c(O)c3C(=O)[C@@H]2[C@@H]1O)[C@H]1C[C@@H](O)[C@@]4(O)[C@@H](C)O1 | active |
| C[C@@H]1CN([C@H](C)CO)C(=O)c2cc(NC(=O)CCC(F)(F)F)ccc2O[C@@H](C)CCCCO[C@H]1CN(C)S(=O)(=O)c1cccs1 | inactive |
| C[C@H]1CN([C@@H](C)CO)S(=O)(=O)c2ccc(C#CC3(O)CCCC3)cc2O[C@H]1CN(C)C(=O)Nc1ccc(F)cc1 | inactive |
| Cc1noc(C)c1S(=O)(=O)N(C)C[C@H]1OCCCC[C@@H](C)Oc2ccc(NS(C)(=O)=O)cc2C(=O)N([C@H](C)CO)C[C@@H]1C | inactive |
| CCCN1C[C@H](C)[C@H](OC)CN(C)C(=O)c2ccc(NS(=O)(=O)c3cn(C)cn3)cc2OC[C@@H]1C | inactive |
| CN1CCN(C(=O)C[C@@H]2CC[C@H]3[C@@H](COC[C@@H](O)CN3C(=O)C3CCOCC3)O2)CC1 | inactive |
| C[C@@H]1CN([C@H](C)CO)C(=O)c2cc(NC(=O)Nc3ccccc3)ccc2O[C@@H](C)CCCCO[C@@H]1CN(C)Cc1ccc2c(c1)OCO2 | inactive |
| COc1ccc(S(=O)(=O)Nc2ccc3c(c2)C(=O)N([C@@H](C)CO)C[C@@H](C)[C@@H](CN(C)Cc2ccc(-c4ccccc4)cc2)O3)cc1 | active |
| C[C@H]1CN([C@@H](C)CO)S(=O)(=O)c2ccc(C#Cc3ccncc3)cc2O[C@H]1CN(C)S(=O)(=O)c1ccc(F)cc1 | active |
| O=C1NCCc2c(O)cccc21 | inactive |
| CC(C)NC(=O)Nc1ccc2c(c1)C(=O)N([C@H](C)CO)C[C@@H](C)[C@H](CN(C)Cc1ccc(C(F)(F)F)cc1)OCCCC[C@H](C)O2 | active |
| Cc1ccc(S(=O)(=O)Nc2cccc3c2O[C@H](CN(C)S(C)(=O)=O)[C@@H](C)CN([C@H](C)CO)C3=O)cc1 | inactive |
| CO[C@H]1C[C@@H](C[C@@H](C)[C@H]2CC(=O)[C@@H](C)/C=C(\C)[C@@H](O)[C@@H](OC)C(=O)[C@@H](C)C[C@@H](C)/C=C/C=C/C=C(\C)[C@H](OC)C[C@H]3CC[C@@H](C)[C@@](O)(O3)C(=O)C(=O)N3CCCC[C@@H]3C(=O)O2)CC[C@@H]1OC(=O)C(C)(CO)CO | inactive |
| O=C(O)c1cc(=O)cc(C(=O)O)o1 | inactive |

| SMILES | cytotoxicity call |
| --- | --- |
| O=C(O)c1ccc(-c2ccccc2)cc1 | inactive |
| COc1cccc(S(=O)(=O)N(C)C[C@H]2Oc3ncc(C#CCC(C)C)cc3C(=O)N([C@@H](C)CO)C[C@H]2C)c1 | inactive |
| C[C@@H]1CN([C@@H](C)CO)C(=O)c2cccc(NC(=O)CCCCCC(=O)Nc3ccccc3N)c2O[C@@H]1CN(C)Cc1ccc(-c2ccccc2)cc1 | inactive |
| Cc1ccc(S(=O)(=O)Nc2ccc3c(c2)C(=O)N([C@@H](C)CO)C[C@@H](C)[C@H](CN(C)S(=O)(=O)c2ccc(F)cc2)OCCCC[C@@H](C)O3)cc1 | inactive |
| COc1ccc(S(=O)(=O)N(C)C[C@@H]2Oc3c(NC(=O)c4ccncc4)cccc3C(=O)N([C@@H](C)CO)C[C@@H]2C)cc1 | inactive |
| CN1CCN(C(=O)C[C@@H]2CC[C@@H]3[C@H](COC[C@@H](O)CN3S(=O)(=O)c3cccc(Cl)c3)O2)CC1 | inactive |
| C[C@@H]1CN([C@@H](C)CO)C(=O)Cc2cc(NC(=O)Cc3ccccc3)ccc2O[C@H]1CN(C)Cc1ccc(Cl)c(Cl)c1 | inactive |
| CO[C@@H]1CN(C)C(=O)c2cc(NC(=O)C3CC3)ccc2OC[C@@H](C)N(C(=O)Cc2ccccn2)C[C@H]1C | inactive |
| COc1cc(C(=O)O[C@H]2CC[C@@]3(C)[C@@H]4CC[C@H]5[C@]6(O)C[C@H](O)[C@@]7(O)[C@@H](CN8C[C@@H](C)CC[C@H]8[C@@]7(C)O)[C@]6(O)C[C@@]53O[C@@]24O)cc(OC)c1OC | inactive |
| C[C@@H]1CN([C@H](C)CO)C(=O)c2cc(NS(=O)(=O)c3ccccc3)ccc2O[C@@H](C)CCCCO[C@H]1CN(C)C(=O)Nc1ccccc1 | inactive |
| COc1ccc(S(=O)(=O)Nc2ccc3c(c2)C(=O)N([C@@H](C)CO)C[C@@H](C)[C@H](CN(C)Cc2ccc(Cl)c(Cl)c2)OCCCC[C@@H](C)O3)cc1 | active |
| CCCCCCCCCCCCCCCCOP(=O)([O-])OCC[N+](C)(C)C | inactive |
| c1cc[n+](C[n+]2ccccc2)cc1 | inactive |
| Nc1ncnc(N[C@H]2CCS(=O)(=O)C2)c1[N+](=O)[O-] | inactive |
| C[C@H](CO)N1C[C@H](C)[C@@H](CN(C)S(=O)(=O)c2cn(C)cn2)Oc2c(NC(=O)Nc3ccc(F)cc3)cccc2C1=O | inactive |
| C[C@@H]1CN([C@@H](C)CO)C(=O)Cc2cc(NC(=O)Nc3cccc4ccccc34)ccc2O[C@@H]1CN(C)CC1CCCCC1 | active |
| COc1cccc(C(=O)Nc2ccc3c(c2)C(=O)N(C)[C@H]2CC[C@H](CC(=O)NCC(F)(F)F)O[C@H]2CO3)c1 | inactive |
| C[C@H](CO)N1C[C@H](C)[C@H](CN(C)C(=O)Nc2ccc(C(F)(F)F)cc2)Oc2ccc(NC(=O)CCCCCC(=O)Nc3ccccc3N)cc2C1=O | active |
| CCN(CC)CCOC(=O)C1(C2CCCCC2)CCCCC1.Cl | inactive |
| C[C@H](CO)N1C[C@H](C)[C@H](CN(C)C(=O)C2CCCCC2)OCCCC[C@H](C)Oc2ccc(NS(=O)(=O)c3cccs3)cc2C1=O | inactive |
| COC(=O)C(CC#Cc1ccc2c(c1)[C@]1(C(=O)N2)[C@H](c2ccc(O)cc2)N2[C@H](c3ccccc3)[C@H](c3ccccc3)OC(=O)[C@H]2[C@@H]1C(=O)NC[C@H](O)c1ccccc1)C(=O)OC | inactive |
| C[C@H]1CN([C@@H](C)CO)C(=O)c2cccc(NS(=O)(=O)c3ccccc3)c2O[C@H]1CN(C)Cc1ccc(Oc2ccccc2)cc1 | inactive |
| COCOc1ccc2cc(Br)ccc2c1-c1c(OCOC)ccc2cc(Br)ccc12 | active |
| COC(=O)/C=C/C(=O)O | inactive |
| Cc1noc(C)c1NC(=O)Nc1ccc2c(c1)CC(=O)N([C@@H](C)CO)C[C@@H](C)[C@H](CN(C)Cc1ccc(C(F)(F)F)cc1)O2 | inactive |
| C[C@H](CO)N1C[C@H](C)[C@@H](CN(C)Cc2ccc(Cl)c(Cl)c2)OCCCC[C@H](C)Oc2ccc(NS(=O)(=O)c3ccc(F)cc3)cc2C1=O | inactive |
